Rows were chosen to be rich in hits. Some 27% of all compounds tested hit in one or more screens of this group.
Cav3 T inh: human Cav3.2 channel inhibition, primary screen; Cav3.2-expressing cells, Fluo-4 calcium fluorescence FDSS; stronger effect = lower value; hit rate 4% among 100,000; O95180; B-score at 10 µM;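 active means single-dose well whose peak fluorescence ratio is a statistical outlier from its plate by either plate-standardised score or position-corrected B-score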
PTK2B oligo ant: Pyk2 (human) oligomerization antagonism; hit rate 0.83% among 99,000; AID 1347419; Q293 cells, Pyk2 FERM NanoBiT luminescence; stronger effect = lower value; Q14289; z-score (the deposit names both 25 µM and 10 µM);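 active means Z-score of -3 or lower, scaled per plate to the spread of control and sample wells; inactive means z-score above -3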;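 further: negative z-score means lost luminescence so less FERM oligomerization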
CYP2C9 activ: increases human cytochrome P450 2C9 activity; P11712; recombinant CYP2C9, luciferin-H conversion, luminescence; stronger effect = higher value; factor 1 = untreated enzyme, 0 = blocked; activation factor at 5 µM; hit rate 1.4% among 96,000; AID 1024;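 active means activation factor of 2 or more for CYP2C9 at a 5 µM dose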;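 further: 0 = sulfaphenazole-blocked wells and 1 = vehicle-only wells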
CYP2C9 inhib: blocks human cytochrome P450 2C9 | P11712 | CYP2C9 Supersomes, luciferin-H conversion, luminescence | inhibition, % at 5 µM | hit rate 20% among 96,000 | AID 777;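 active means blocking of liver enzyme CYP2C9 beyond about 50% at 5 µM, limit read from the data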
CYP2C19 inh: inhibitors of human CYP2C19 | P33261 | CYP2C19 Supersomes, luciferin-H EGE luminescence, 30 min | inhibition, % at 5 µM | hit rate 21% among 96,000;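 active means CYP2C19 inhibition above a set limit at 5 µM in the primary screen, cut at about 50% in these data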;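 further: plate controls were negative control wells for no effect and 2.5 mM tranylcypromine positive control for full effect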
Target sequence (P33261 whole entry, looked up): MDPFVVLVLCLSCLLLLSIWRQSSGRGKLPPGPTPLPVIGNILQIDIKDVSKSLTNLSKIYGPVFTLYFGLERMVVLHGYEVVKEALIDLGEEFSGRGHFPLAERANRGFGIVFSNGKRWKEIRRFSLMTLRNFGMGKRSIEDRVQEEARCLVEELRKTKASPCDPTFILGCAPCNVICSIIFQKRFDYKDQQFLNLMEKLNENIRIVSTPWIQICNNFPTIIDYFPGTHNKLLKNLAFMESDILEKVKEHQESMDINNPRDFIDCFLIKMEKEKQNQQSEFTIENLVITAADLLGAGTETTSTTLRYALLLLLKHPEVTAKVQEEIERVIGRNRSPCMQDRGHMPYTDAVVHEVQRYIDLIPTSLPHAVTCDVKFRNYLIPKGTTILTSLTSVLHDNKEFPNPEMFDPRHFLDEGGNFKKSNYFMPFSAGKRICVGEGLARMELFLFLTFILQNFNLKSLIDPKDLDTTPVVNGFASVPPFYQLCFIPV
CYP2C19 activ: increases human CYP2C19 enzyme activity; 96,000 tested, under 10 active; activation factor at 5 µM; recombinant CYP2C19, luciferin-H EGE luminescence; stronger effect = higher value; 0 = fully inhibited enzyme, 1 = untreated enzyme; P33261;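 active means activation factor of at least 2 at 5 µM in the primary screen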;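 further: 0 = wells with 2.5 mM tranylcypromine and 1 = vehicle-only wells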
Numbers without * were called inactive; / = not tested or not shown.

SMILES | Cav3 T inh | PTK2B oligo ant | CYP2C9 activ | CYP2C9 inhib | CYP2C19 inh | CYP2C19 activ
Cc1cc([N+](=O)[O-])ccc1NC(=S)NC(=O)C(c1ccccc1)c1ccccc1 | -1.29 | -0.99 | 0.3 | 66.4* | 21.8 | 0.8
CC1(C)Cc2nc3nc(SCC(=O)NCCc4ccccc4)n(-c4ccccc4)c(=O)c3cc2CO1 | 1.28 | -0.12 | 0.9 | 6.6 | -7.9 | 1.1
Cc1cc(C(=O)O)c(=O)[nH]c1C | / | 0.31 | 1.1 | -7.3 | -5.3 | 1.1
CCOC(=O)CSc1nnc(-c2ccc(OC)cc2)n1CC | 0.206 | 0.23 | 0.7 | 27.4 | 13.5 | 0.9
CCOc1ccc(-n2c(SCC(=O)NCc3ccco3)nnc2-c2c[nH]c3ccccc23)cc1 | -3.52 | / | 0.4 | 60.0* | 6.7 | 0.9
COC(=O)C1=C(CCc2ccccc2)NC(=O)NC1c1ccc([N+](=O)[O-])cc1 (centres undefined) | -1.4 | / | / | / | / | /
CC(C)(C)NC(=O)c1ccc(COCC(F)(F)F)o1 | -0.447 | 0.7 | 1.2 | -20.3 | -4.4 | 1
CCOc1ccc(NC(=O)N[C@@H](CCSC)C(=O)OC)cc1 | 0.913 | -0.61 | 1.1 | -12.6 | -18.0 | 1.2
NCC1CCC(C(=O)Oc2ccc(CCC(=O)O)cc2)CC1 (centres undefined) | -0.0185 | / | / | / | / | /
COCCn1c(SCC(=O)N2CCCC2)nnc1-c1ccoc1C | -0.0554 | -0.16 | 0.8 | 21.8 | 7.2 | 0.9
O=C(Nc1ccccc1)c1ccncc1 | 1.67 | -0.44 | 1.1 | -11.7 | 16.3 | 0.8
Cc1ccc(N=c2oc3cc(O)ccc3cc2C(N)=O)cc1 | 0.945 | -1.42 | 0.3 | 65.9* | 12.6 | 0.9
Cc1ccc(C(C(=O)NCc2ccco2)N(C(=O)CNC(=O)c2cccs2)c2ccc(C)cc2)cc1 (centres undefined) | 1.17 | 0.1 | 1.1 | -6.2 | -6.0 | 1.1
CCc1ccc(OCc2nnc(SCC(=O)NCc3ccco3)o2)cc1 | 0.22 | 0.16 | 1.1 | -13.1 | 31.5 | 0.7
CC(Sc1ccc(Cl)cc1)C(=O)NCc1ccc2c(c1)OCO2 (centres undefined) | -5.77* | 0.09 | 0 | 99.5* | 76.2* | 0.2
CN(C)C=NC(=O)c1ccc([N+](=O)[O-])c(CS(=O)(=O)c2ccc(Cl)cc2)c1 | 1.8 | -0.62 | 0.4 | 56.0* | 75.1* | 0.2
Cc1ccc(C(=O)NC(=S)NNC(=O)c2ccccc2[N+](=O)[O-])cc1 | -7.98* | 0.86 | / | / | / | /
COC(=O)c1ccc(C(=O)OCCCc2nc3ccc(N)cc3[nH]2)cc1 | 0.688 | -0.45 | / | / | / | /
COC(=O)c1cc(O)c(OCc2ccccc2)c(O)c1 | -0.0343 | -0.23 | 0.1 | 91.4* | 95.0* | 0.1
CCOC(=O)c1cccc(Nc2ncnc3ccc(C)cc23)c1 | 1.31 | -1.37 | 0.5 | 49.9 | 55.9* | 0.4
Cc1nc2c(C)cccn2c1/C(O)=C1\C(=O)C(=O)N(CCN2CCOCC2)C1c1cccs1 (centres undefined) | 0.122 | 0.9 | 0.9 | 6.5 | 32.1 | 0.7
CCc1cc(C(N)=S)ccn1 | 0.211 | / | / | / | / | /
Cc1nnc(SC(C)C(=O)N2CCc3ccccc32)s1 (centres undefined) | 0.777 | 0.17 | 0.7 | 33.8 | 77.7* | 0.2
CC(C)NC(NC(=O)Cc1ccccc1)C(Cl)(Cl)Cl (centres undefined) | 0.556 | 0.38 | 0.9 | 14.7 | 44.2 | 0.6
Cc1ccc(S(=O)(=O)NCC(=O)N(CC(=O)NCc2ccco2)Cc2ccc3c(c2)OCO3)cc1 | -5.15* | -0.29 | 0.7 | 28.4 | 30.6 | 0.7
SMILES | Cav3 T inh | PTK2B oligo ant | CYP2C9 activ | CYP2C9 inhib | CYP2C19 inh | CYP2C19 activ
CCCCCCCOc1ccc(OC(=O)c2cccnc2)cc1 | -0.0194 | -1.03 | 0.2 | 76.8* | 66.0* | 0.3
O=C(CSC1=NCCN1)C1COc2ccccc2O1 (centres undefined) | 0.454 | -0.39 | 0.3 | 66.9* | 60.6* | 0.4
COc1ccc(NC(=O)c2ccccc2Cl)cc1NC(=O)CN1CCOCC1 | 0.0596 | 0.6 | 0.9 | 10.5 | 17.3 | 0.8
CC(C)(C)Nc1nc(Oc2ccc(=O)n(-c3ccccc3)n2)nc(N2CCOCC2)n1 | -1.99 | -1.16 | 0.3 | 68.0* | 54.3* | 0.5
O=C(c1ccco1)N1CCN(Cc2cccc(F)c2)CC1 | -0.0847 | -0.16 | 1 | -2.5 | 43.1 | 0.6
Cc1nc(-c2ccccc2)sc1C1(C)CC(c2cccc(F)c2)=NO1 (centres undefined) | 0.536 | / | / | / | / | /
Cc1ccc(NC(=O)C2(NC(=O)c3cccc(N4C(=O)CSC4c4ccccc4)c3)CCCCC2)cc1 (centres undefined) | -6.93* | -0.9 | 0.2 | 83.8* | 3.8 | 1
CCOc1cccc(C(=O)NC2CCCCC2)c1 | 2.29 | 0.37 | 1.3 | -29.5 | 68.3* | 0.3
COc1cc(C(=O)n2nc(C)cc2C)ccc1O | 1.1 | 0.71 | 1.2 | -18.7 | 16.5 | 0.8
O=C(c1cn(-c2ccccc2)nc1-c1ccc(Cl)s1)N1CCOCC1 | -0.334 | -1.33 | 1 | 1.8 | 11.7 | 0.9
COc1ccc(CNCCC(c2ccc(OC(C)C)cc2)C(C)C)cc1OC (centres undefined) | -3.67* | -0.05 | 0.6 | 35.2 | 26.4 | 0.7
O=S(=O)(NCc1cc(-c2ccccc2Cl)no1)c1ccccc1 | -3.94 | -0.36 | 2.4* | -139.8 | 91.6* | 0.1
CCCN(CC1CC1)S(=O)(=O)c1ccc(-n2cnnn2)c(OC)c1 | 0.713 | 0.4 | 0.9 | 8.1 | 100.4* | 0
CC(=O)NC(CCS(C)(=O)=O)C(=O)Nc1ccc(C)c(F)c1 (centres undefined) | 0.553 | 0.68 | 1.2 | -19.1 | -6.2 | 1.1
CCN(CC)C(=O)CN(C)S(=O)(=O)c1cccc2nsnc12 | 0.666 | -0.21 | 1.1 | -11.1 | -8.3 | 1.1
Cc1cccc(NS(=O)(=O)c2cccc3cccnc23)n1 | 0.725 | / | 2.5* | -151.8 | 5.0 | 0.9
Cn1cc(C[C@H](NC(=O)OC(C)(C)C)C(=O)N[C@@H](CO)Cc2ccccc2)c2ccccc21 | -1.09 | / | / | / | / | /
COc1ccc(-c2nnc(SCC(=O)NCc3cccs3)n2CC(C)C)cc1 | / | 0.83 | 0.3 | 65.2* | 50.9* | 0.5
Cn1ncc(C#N)c1/N=C/N(Cc1ccccc1)Cc1ccccc1 | -8.42* | -0.62 | 0 | 99.0* | 95.2* | 0
O=C(COc1cc(Cl)c(Cl)cc1Cl)Nn1cnnc1 | / | 0.21 | 0.2 | 81.9* | 96.4* | 0
CCN(C(=O)CSc1nncn1-c1ccccc1)c1c(N)n(Cc2ccccc2)c(=O)[nH]c1=O | / | -0.37 | / | / | / | /

Screening data as filed in PubChem.
